From PubChem BioAssay AID463218 (Sanford-Burnham Center for Chemical Genomics, 2010)
The whole screen tested about 4,400 compounds, of which about 3,700 (84%) were called active.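 How the source made its calls: active means inhibition above about 39% in either of two replicate wells at 20 µM (limit read from the data); inactive means the rest.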 The set was probably picked from earlier hits. Only a sample is shown.

Assay: growth inhibition of tim23-1 ts yeast, retest – luminescence, single concentration, confirmation (AID 463218);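 further: temperature-sensitive tim23-1 mutant grown at 25 °C; 0% = DMSO wells with yeast and 100% = medium wells without yeast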
Conditions: S. cerevisiae tim23-1 growth, BacTiter-Glo luminescence, 24 h; at 20 µM; active compounds read high

inhibition, inactive:
CCCc1c(C(=O)Nc2ccc(F)cc2)cnn1-c1ccccc1 30.4%, O=C(/C=C/Sc1ncn[nH]1)c1ccc(Cl)cc1 20.5%, COc1cccc(-c2sc3ccc(OC)cc3c2-c2ccc(OCCN3CCCCC3)cc2)c1 23.4%, Cc1cccc(-c2nc(Nc3ccc(O)cc3)c3ccccc3n2)c1 -19.6%, COc1ccc(CS(=O)/C(Cl)=C(/Cl)C(=O)Nc2ccc(OC)nc2)cc1 (configuration not stated) -9.55%

inhibition, active:
Cc1ccc(S(=O)(=O)NC2CCCCCC2)cc1 37%, COc1ccc(C(=O)NCC(=O)N/N=C/c2ccc([N+](=O)[O-])o2)cc1OC 75.6%, COc1ccc(-c2nc3cc(C)ccn3c2NC2CCCCC2)cc1SC1CCCCC1 48.6%, O=c1c2ccccc2[nH]c(=S)n1CCN1CCC(=C(c2ccc(F)cc2)c2ccc(F)cc2)CC1 41.8%, COc1ccc2nc(NC(=O)NC3CCCCC3)sc2c1 53.1%, O=C(/C=C/c1ccc(Cl)c([N+](=O)[O-])c1)c1cccnc1 73.4%, O=[N+]([O-])c1ccccc1S(=O)(=O)Nc1cccc2cccnc12 59.1%, COc1ccc(/C=C(\C#N)C(=O)ONC2=NCCCCC2)cc1 81.6%, Cc1cc(C)nc(S/C=C/C(=O)c2ccccc2)n1 87.6%, COc1ccc(C(=O)Nc2ccccc2C(=O)N/N=C/c2ccc(O)c(OC)c2)cc1 98.3%, COc1cc(SC)ccc1C(=O)Nc1nc(C)cs1 57.5%, O=C(Cc1c(F)cccc1Cl)Nc1ncc([N+](=O)[O-])s1 71.3%, O=C(CC(O)(C(F)(F)F)C(F)(F)F)Nc1ccc(Cl)c(Cl)c1 92.1%, Cc1ccccc1NCC(=O)N/N=C\c1ccc([N+](=O)[O-])s1 79.3%, S=C(NCCCc1ccccc1)Nc1ccc(Br)cc1 54.3%, c1ccc2cc(CCCc3cc4ccccc4cn3)ncc2c1 40.3%, COc1ccc2c(c1)C(NS(=O)(=O)OCC(Cl)(Cl)Cl)CCC2 (configuration not stated) 52.8%, O=C(CSc1cccc2cccnc12)N/N=C/c1cccnc1 62%, O=C1C(=O)N(CC2COc3ccccc3O2)c2ccccc21 (configuration not stated) 46.6%, Cc1[nH]n(C(N)=S)c(=O)c1N=Nc1ccc(Cl)cc1Cl 70%, Cc1ccc(C(=O)OC2=CC(=O)CC(C)(C)C2)cc1 38%, CCOc1cc(/C=C2\SC(N3CCCC(C)C3)=NC2=O)ccc1O (configuration not stated) 43%, COc1cc(Br)cc(/C=N/c2ncn[nH]2)c1O 85.5%, O=C(c1cc(-c2ccc(O)cc2)on1)N1CCCc2ccccc21 50.6%, O=C1C=C(c2cccc(Cl)c2O)C[C@@H](c2ccc(F)cc2)C1 51.5%, CCOc1cc(NC(=O)c2ccccc2C(=O)O)c(OCC)cc1NC(=O)c1ccccc1F 66.5%, Cc1cc(C(=O)N/N=C\C(Br)=C\c2ccccc2)c(C)o1 50.8%, COC(=O)c1c(NC(=O)CSc2nncs2)sc2c1CCCCC2 46.1%, Cc1nn(Cc2ccc(Cl)c(Cl)c2)c(C)c1NC(=O)c1cc(C2CC2)on1 59.7%, O=[N+]([O-])c1ccc(N=Cc2c(O)ccc3ccccc23)cc1 61.4%, COc1ccc(Oc2cn[nH]c2-c2ccc(OC)cc2O)cc1 59.6%, Cc1nn(-c2ccccc2)c(Cl)c1/C=C/C(=O)c1ccc(O)cc1 43.2%
